# Experimental data from the supplement of paper PMC12645437, “Orthogonal IMiD-Degron Pairs Induce Selective Protein Degradation in Cells” (ACS Chemical Biology, 2025).
# In all, about 8,300 sequences were measured (“log2 fold change of degron read counts, EGFP-low vs EGFP+ sorted cells (limma voom), compound-induced degradation”: median about -1.1, highest 2% from about 3.2 on). For the sample, the highest values were picked, then their nearest neighbours and some sequences at random.
# T1: CRBN, Q96SW2
# T1 chain: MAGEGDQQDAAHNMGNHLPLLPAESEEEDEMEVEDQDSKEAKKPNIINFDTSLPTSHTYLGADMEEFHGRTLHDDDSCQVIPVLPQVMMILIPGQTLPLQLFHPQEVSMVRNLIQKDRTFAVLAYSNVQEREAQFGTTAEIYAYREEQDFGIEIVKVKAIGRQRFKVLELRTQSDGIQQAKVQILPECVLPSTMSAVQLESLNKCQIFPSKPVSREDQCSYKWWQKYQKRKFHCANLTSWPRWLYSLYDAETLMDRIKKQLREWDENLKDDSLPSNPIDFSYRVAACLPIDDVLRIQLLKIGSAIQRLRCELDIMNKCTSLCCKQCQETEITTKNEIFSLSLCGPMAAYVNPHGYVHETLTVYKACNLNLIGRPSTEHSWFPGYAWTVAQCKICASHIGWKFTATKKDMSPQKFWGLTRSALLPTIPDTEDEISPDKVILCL
# B1: 46F_47L_49E_50V_52G_53A_54Y_55F_67L_, Q9UKT9 (peptide)
# chain: FLCEVCGAYFTQKGNLLRHIKL
# B2: 46F_47N_49N_50Q_52G_53R_54W_55F_67L_, Q9UKT9 (peptide)
# chain: FNCNQCGRWFTQKGNLLRHIKL
# B3: 46L_47L_49N_50Q_52G_53F_54P_55C_67L_, Q9UKT9 (peptide)
# chain: LLCNQCGFPCTQKGNLLRHIKL
# B4: 46F_47F_49E_50V_52G_53A_54M_55F_67L_, Q9UKT9 (peptide)
# chain: FFCEVCGAMFTQKGNLLRHIKL
# B5: 46F_47A_49E_50V_52G_53A_54M_55F_67L_, Q9UKT9 (peptide)
# chain: FACEVCGAMFTQKGNLLRHIKL
# B6: 46F_47Q_49E_50V_52G_53A_54M_55F_67L_, Q9UKT9 (peptide)
# chain: FQCEVCGAMFTQKGNLLRHIKL
# B7: 46F_47V_49E_50V_52G_53A_54M_55F_67L_, Q9UKT9 (peptide)
# chain: FVCEVCGAMFTQKGNLLRHIKL
# B8: 46F_47H_49E_50V_52G_53A_54M_55F_67L_, Q9UKT9 (peptide)
# chain: FHCEVCGAMFTQKGNLLRHIKL
# B9: 46F_47G_49E_50V_52G_53A_54M_55F_67L_, Q9UKT9 (peptide)
# chain: FGCEVCGAMFTQKGNLLRHIKL
# B10: 46F_47E_49E_50V_52G_53A_54M_55F_67L_, Q9UKT9 (peptide)
# chain: FECEVCGAMFTQKGNLLRHIKL
# B11: 46F_47D_49E_50V_52G_53A_54M_55F_67L_, Q9UKT9 (peptide)
# chain: FDCEVCGAMFTQKGNLLRHIKL
# B12: 46F_47S_49E_50V_52G_53A_54M_55F_67L_, Q9UKT9 (peptide)
# chain: FSCEVCGAMFTQKGNLLRHIKL
# B13: 46F_47K_49E_50V_52G_53A_54M_55F_67L_, Q9UKT9 (peptide)
# chain: FKCEVCGAMFTQKGNLLRHIKL
# B14: 46F_47N_49E_50V_52G_53A_54M_55F_67L_, Q9UKT9 (peptide)
# chain: FNCEVCGAMFTQKGNLLRHIKL
# B15: 46F_47Y_49E_50V_52G_53A_54M_55F_67L_, Q9UKT9 (peptide)
# chain: FYCEVCGAMFTQKGNLLRHIKL
# Target: T1, CRBN, Q96SW2
# Assay: log2 fold change of degron read counts, EGFP-low vs EGFP+ sorted cells (limma voom), compound-induced degradation; higher = more compound-induced degradation of the degron-EGFP fusion; degrons are variants of IKZF1/3 zinc finger 2; compound dose not given here
# Settings: Jurkat, 18 h
# [1] = compound: compound 19 (5-tert-butyl-thalidomide)
# [2] = compound: compound 22 (5-morpholino-thalidomide)
# [3] = compound: compound 33 (diphenyl IMiD analogue)
# 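Further: pooled lentiviral library of zinc finger degron-EGFP fusions in mCherry-positive Jurkat cells, FACS-sorted after compound exposure, with degron abundance counted by next-generation sequencing.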
sequence,measurement,setting,value
B1,log2 fold change of degron read counts,[1],-0.235
same,log2 fold change of degron read counts,[2],-1.51
same,log2 fold change of degron read counts,[3],0.35
same,log2 fold change of degron read counts,compound: thalidomide,0.301
B2,log2 fold change of degron read counts,[1],-2.05
same,log2 fold change of degron read counts,[2],-2.2
same,log2 fold change of degron read counts,[3],-1.98
same,log2 fold change of degron read counts,compound: thalidomide,-1.8
B3,log2 fold change of degron read counts,[1],-1.89
same,log2 fold change of degron read counts,[2],-1.87
same,log2 fold change of degron read counts,[3],-1.69
same,log2 fold change of degron read counts,compound: thalidomide,-1.84
B4,log2 fold change of degron read counts,[1],3.14
same,log2 fold change of degron read counts,[2],3.15
same,log2 fold change of degron read counts,[3],2
same,log2 fold change of degron read counts,compound: thalidomide,0.314
B5,log2 fold change of degron read counts,[1],3.25
same,log2 fold change of degron read counts,[2],1.34
same,log2 fold change of degron read counts,[3],0.261
same,log2 fold change of degron read counts,compound: thalidomide,-0.323
B6,log2 fold change of degron read counts,[1],-0.365
same,log2 fold change of degron read counts,[2],2.11
same,log2 fold change of degron read counts,[3],2.44
same,log2 fold change of degron read counts,compound: thalidomide,3.52
B7,log2 fold change of degron read counts,[1],-0.335
same,log2 fold change of degron read counts,[2],1.3
same,log2 fold change of degron read counts,[3],1.8
same,log2 fold change of degron read counts,compound: thalidomide,2.05
B8,log2 fold change of degron read counts,[1],1.44
same,log2 fold change of degron read counts,[2],1.27
same,log2 fold change of degron read counts,[3],0.505
same,log2 fold change of degron read counts,compound: thalidomide,-0.808
B9,log2 fold change of degron read counts,[1],3.32
same,log2 fold change of degron read counts,[2],2.09
same,log2 fold change of degron read counts,[3],1.16
same,log2 fold change of degron read counts,compound: thalidomide,-0.148
B10,log2 fold change of degron read counts,[1],-1.4
same,log2 fold change of degron read counts,[2],-1.93
same,log2 fold change of degron read counts,[3],0.328
same,log2 fold change of degron read counts,compound: thalidomide,1.08
B11,log2 fold change of degron read counts,[1],-0.122
same,log2 fold change of degron read counts,[2],-0.858
same,log2 fold change of degron read counts,[3],0.0809
same,log2 fold change of degron read counts,compound: thalidomide,0.0891
B12,log2 fold change of degron read counts,[1],2.43
same,log2 fold change of degron read counts,[2],1.36
same,log2 fold change of degron read counts,[3],1.15
same,log2 fold change of degron read counts,compound: thalidomide,0.408
B13,log2 fold change of degron read counts,[1],-1.98
same,log2 fold change of degron read counts,[2],-3.85
same,log2 fold change of degron read counts,[3],-3.74
same,log2 fold change of degron read counts,compound: thalidomide,-1.96
B14,log2 fold change of degron read counts,[1],0.96
same,log2 fold change of degron read counts,[2],-0.745
same,log2 fold change of degron read counts,[3],-0.544
same,log2 fold change of degron read counts,compound: thalidomide,-0.743
B15,log2 fold change of degron read counts,[1],3.32
same,log2 fold change of degron read counts,[2],3.43
same,log2 fold change of degron read counts,[3],2.43
same,log2 fold change of degron read counts,compound: thalidomide,0.383
